# Screening data as filed in PubChem BioAssay.
# MBD2 DNA inh: inhibitors of MBD2 binding to methylated DNA, primary screen, biochemical, TR-FRET, DNA-binding domain, human | Methyl-CpG-binding domain protein 2 (Homo sapiens), Q9UBB5 | MBD2 binding to methylated oligonucleotide | inhibition, % at 4.4 µM | 370,000 tested, 0.31% active | AID 686964, 2013; in the data active = inhibition above about 13%
# Target sequence (Q9UBB5 whole entry, looked up, the tested form may be a part): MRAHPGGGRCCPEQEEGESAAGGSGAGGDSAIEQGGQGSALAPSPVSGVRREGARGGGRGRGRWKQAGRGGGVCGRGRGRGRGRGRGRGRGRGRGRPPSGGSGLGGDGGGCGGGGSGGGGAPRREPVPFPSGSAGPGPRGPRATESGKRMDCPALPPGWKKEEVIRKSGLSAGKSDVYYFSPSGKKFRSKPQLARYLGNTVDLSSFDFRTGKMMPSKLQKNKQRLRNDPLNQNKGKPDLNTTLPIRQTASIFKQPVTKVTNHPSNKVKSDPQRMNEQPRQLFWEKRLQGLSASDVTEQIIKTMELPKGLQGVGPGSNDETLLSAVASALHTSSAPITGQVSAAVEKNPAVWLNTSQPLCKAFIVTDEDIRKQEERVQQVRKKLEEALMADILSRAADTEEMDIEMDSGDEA
# PfM18AAP inh: PfM18AAP inhibitors, malaria aminopeptidase, primary screen, biochemical, QFRET, recombinant enzyme | H-Glu-NHMec fluorogenic cleavage | 290,000 tested, 1.2% active | inhibition, % at 7.35 µM | M18 aspartyl aminopeptidase (Plasmodium falciparum 3D7);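 active = inhibition above the campaign mean inhibition over all tested compounds plus 3 SD, cut at about 28% in these data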;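 note: 0% = plate median of test compound wells and 100% = 2 mM ZnCl2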
# PRMT1 FP inh: PRMT1 methyltransferase inhibitors, primary screen, biochemical, fluorescence polarization; recombinant PRMT1, activity-based probe fluorescence polarization; 370,000 tested, 1.3% active; inhibition, % at 2.79 µM;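 active = inhibition above about 21% made by adding two undisclosed values, limit read from the data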
# PfG6PD inh: PfG6PD enzyme inhibitors, primary screen, biochemical, fluorescence intensity, uHTS | glucose-6-phosphate dehydrogenase-6-phosphogluconolactonase (Plasmodium falciparum 3D7) | PfGluPho enzyme, NADPH resazurin-diaphorase fluorescence | inhibition, % at 20 µM | AID 504690, 2011 | 350,000 tested, 0.78% active;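 active = inhibition reaching at least a set limit at 20 µM in the primary screen, cut at about 59% in these data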;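 note: 0% = DMSO wells with substrate and 100% = DMSO wells lacking glucose-6-phosphate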
# UHRF1 MBD2 ctr: UHRF1 methylated DNA binding inhibitors, primary screen, counter-screen for MBD2 inhibitor project, biochemical, TR-FRET, human UHRF1, single concentration. E3 ubiquitin-protein ligase UHRF1 (Homo sapiens), Q96T88. UHRF1 binding to methylated oligo. inhibition, % at 4.4 µM. 370,000 tested, 0.75% active. AID 687016, 2013; in the data active = inhibition above about 21%;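 note: UHRF1 SRA domain binding a hemimethylated CpG hairpin DNA probe; 0% = median of test compound wells and 100% = reference inhibitor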
# PfGluPho conf: PfG6PD inhibitors, hit retest, confirmation, biochemical, fluorescence intensity, single concentration; inhibition, % at 20 µM; 2,400 tested, 34% active; shares compounds with PfG6PD inh; AID 504753, 2011; recombinant PfGluPho, NADPH-diaphorase-resazurin fluorescence;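 active = inhibition of at least 50% at 20 µM in any single replicate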;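 note: 0% = DMSO with substrate and 100% = DMSO lacking glucose-6-phosphate substrate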
# Diaphorase 10uM: diaphorase inhibitors and chemical oxidizers, confirmation, counter-screen for P. falciparum G6PD inhibitor project, biochemical, fluorescence intensity, 10 µM NADPH; shares compounds with PfG6PD inh; diaphorase-coupled resazurin reduction, NADPH 10 uM; inhibition, % at 20 µM; 820 tested, 39% active;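 active = average inhibition reaching 50% or more with the compound at 20 µM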;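 note: resorufin red fluorescence formed as diaphorase reduces resazurin using NADPH; 0% = DMSO with enzyme and 100% = DMSO without enzyme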
# Diaphorase 30uM: diaphorase inhibitors and chemical oxidizers, confirmation, counter-screen for P. falciparum G6PD inhibitor project, biochemical, fluorescence intensity, 30 µM NADPH | shares compounds with PfG6PD inh | Diaphorase/resazurin coupled assay, resorufin fluorescence | inhibition, % at 20 µM | 820 tested, 29% active | AID 504863, 2011;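 active = inhibition averaging 50% or more, tested at 20 µM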;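 note: 0% = DMSO with enzyme and 100% = DMSO wells lacking diaphorase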
# PRMT1 confirm: PRMT1 methyltransferase inhibitors, confirmation, biochemical, fluorescence polarization, triplicate; inhibition, % at 2.79 µM; shares compounds with PRMT1 FP inh; 3,300 tested, 42% active; recombinant His-PRMT1, activity-based probe fluorescence polarization;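 active = mean inhibition across replicates above the hit cutoff derived for the earlier primary screen, cut at about 22% in these data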
# An asterisk follows results filed as active; x = no result shown. Sampled rows, rich in hits. Any-hit rate of the full collection: about 3.3%.
SMILES,MBD2 DNA inh,PfM18AAP inh,PRMT1 FP inh,PfG6PD inh,UHRF1 MBD2 ctr,PfGluPho conf,PRMT1 confirm,others
O=C(/C=C/c1ccc([N+](=O)[O-])cc1)NCCc1ccc(F)cc1,0,3,0,1,-2,x,x,
CCC(C)(C)n1nnnc1C(c1ccc2ncccc2c1)N1CCN(c2ccc(O)cc2)CC1 (stereo not drawn),3,31*,27*,46,0,35,2,
COC(=O)[C@]12C[C@H](CC(=O)NCc3ccc(OC)c(OC)c3)C(=O)N(Cc3cccc4ccccc34)C1=C[C@H](C1CCCC1)O[C@@H]2C,1,x,-4,x,4,x,x,
Cc1ccc(NC(=O)CC2S/C(=N/N=C3/NC(=O)CS3)NC2=O)cc1 (stereo not drawn),9,4,5,-16,1,x,x,
COc1ccccc1-n1c(SCC(=O)NCc2ccc3c(c2)OCO3)nc2cc([N+](=O)[O-])ccc21,-6,19,84*,95*,-10,48,26*,
CCN(CC)C(=S)SSC(=S)N(CC)CC,-7,36*,74*,66*,-13,49*,80*,Diaphorase 10uM=-22;Diaphorase 30uM=-11
CCCn1c(SC(C)C(=O)NC2CCCC(C)C2C)n[nH]c1=O (stereo not drawn),4,x,1,-3,3,x,x,
Cc1cc(=O)c2c(o1)C(=O)c1occc1C2=O,11,x,36*,86*,40*,53*,26*,Diaphorase 10uM=65*;Diaphorase 30uM=62*
CCC(C)N(C(=O)CSc1nnc(-c2cc(OC)c(OC)c(OC)c2)o1)C(C)CC (stereo not drawn),-6,x,1,x,4,x,x,
COC(=O)c1c(NC(=O)C2CCCCC2)sc2c1CCN(C(C)C)C2,4,-11,3,-24,3,x,x,
CCN1CCN(C(=S)c2ccc(O)cc2)CC1,1,47*,81*,70*,2,53*,52*,Diaphorase 10uM=-12;Diaphorase 30uM=-4
N#CC1=C2SCN(Cc3ccco3)CN2C(=O)CC1c1c(F)cccc1Cl (stereo not drawn),3,19,52*,66*,-4,22,8,
Cc1ccccc1C(=O)NC(=S)NC1CCSC1=O (stereo not drawn),-2,-7,4,-2,-2,x,x,
O=C1C(=Cc2cccc(O)c2O)SC(=S)N1CCCN1CCOCC1,-2,x,82*,70*,-1,50*,83*,Diaphorase 10uM=-12;Diaphorase 30uM=-6
COc1ccccc1N1C(=O)c2ccc(C(=O)Nc3ccc(C(=O)O)cc3)cc2C1=O,-7,0,5,10,0,x,x,
N#CC1=C2SCN(c3ccccc3)CN2C(=O)CC1c1c(Cl)cccc1Cl (stereo not drawn),3,36*,52*,85*,-2,30,55*,
CCc1cc2c(nc1CC)CCCN2S(=O)(=O)c1c(C)noc1C,5,x,3,x,2,x,x,
Cc1ccc(C2(C)NC(=O)N(CC(=O)Nc3nc(-c4ccccn4)cs3)C2=O)cc1 (stereo not drawn),-3,x,26*,72*,-6,36,38*,
O=C1CC(N2CCN(c3ccc(O)cc3)CC2)C(=O)N1Cc1cccs1 (stereo not drawn),-1,28,49*,67*,-3,19,-1,
CSc1nc(=S)cc(C)[nH]1,1,43*,83*,70*,1,18,89*,
Cc1ccccc1-n1nc(C(=O)O)c(C)c(C#N)c1=O,5,-16,-2,-8,2,x,x,
Cc1c(CN2CCN(c3ncc(Cc4ccccc4)cn3)CC2)c(=O)n(-c2ccccc2)n1C,-4,x,-4,x,-3,x,x,
